Results on 40 molecules are retold here after PubChem BioAssay (Tox21).

Molecules are shown by their SMILES. Results filed as inconclusive are left out. A number with no mark means an inactive call. Active and inactive are the calls of the source. The call rests on the fitted dose curve; in most records, active means well fitted cell-killing curve with a large enough effect in the repeat runs; inconclusive means weak or mixed curves; inactive means no such curve, though single readings can be large or run the other way.
On the % scale 0 is the no-effect control and ±100 the full control effect; potency means the concentration at half of the fitted maximal effect.

The test is described as follows: qHTS assay for identifying genotoxic compounds that show differential cytotoxicity against isogenic chicken DT40 cell lines with known DNA damage response pathways - Rad54/Ku70 mutant cell line (AID 743015). Further: nearly all actives have a fitted effect of over 60% in size. As to conditions: DT40 Rad54/Ku70 mutant viability, CellTiter-Glo, 40 h; series mostly up to 66.8 µM; activity change, negative = cytotoxicity: at the top concentration. From the text:
National Center for Advancing Translational Sciences [NCATS]
NIH Chemical Genomics Center [NCGC]
U.S. Environmental Protection Agency [EPA]
National Institutes of Environmental Health Sciences [NIEHS]
National Toxicology Program [NTP]
U.S. Food and Drug Administration [FDA]
DNA repair pathways play a critical role in cellular homeostasis by repairing DNA damage induced by endogenous processes and xenobiotics. Isogenic chicken DT40 cell lines deficient in different DNA repair pathways can be used to identify genotoxic compounds and aid in characterizing the nature of the DNA damage induced. Two DNA repair-deficient cell lines with disrupted genes, Rad54/Ku70 or Rev3, were used to screen the Tox21 10K compound library. Possible genotoxicity was based on the presence of a significant increase in cytotoxicity in one or more of the DNA repair-deficient cell lines compared to that observed in the parental DNA repair-proficient cell line. CellTiter Glo viability assay (Promega, Madison, WI) was used to measure cell viability in these cells after compound treatment. This assay includes the data from the Rad54/Ku70 mutant cell line.
Tox21 Assay Protocol Summary:
300 DT40 mutant cells in 5 uL/well were dispensed into white, solid-bottom 1536-well plates using a Multidrop Combi (ThermoFisher Scientific, Waltham, MA) dispenser. After the assay plates were incubated at 37 C/5% CO2 for approximately 0.5 hour, 23 nL of compounds dissolved in DMSO, positive controls or DMSO only was transferred into the assay plate by a pintool work station (Kalypsys, San Diego, CA). The assay plates were incubated at 37 C/5% CO2 for 40 hours. After 5 uL per well of CellTiter-Glo reagent was added into each well of the assay plates, the plates were incubated for 30 min at room temperature and the luminescence intensity of the plates was measured using a ViewLux (PerkinElmer, Shelton, CT) plate reader.
Background: qHTS replaces the single test concentration by a dilution series.
`CCCNC(C)(C)COC(=O)c1ccccc1`: the “activity change, negative = cytotoxicity” value is 1.59%.
Take `CC(C)NCC(O)COc1ccc(CCOCC2CC2)cc1` (stereo not given): the Potency was 29.8 µM (active).
`C=CCCCCCCCCO`: the “activity change, negative = cytotoxicity” value was 5.85%.
On the same count and under the same terms, the result for `CCCCCCCCCC#N` reads 7.71%; that for `CC/C=C\CCOC(=O)CCCCC`, 3.66%; that for `CCN(CC)C(=O)N(CC)CC`, -2.66%.
Still for that read-out and setting: the result for `O=C(O)c1ccccc1Nc1cc(Cl)ccc1C(=O)O` reads 3.33%; that for `CC(=O)N(CC(O)CN(C(C)=O)c1c(I)c(C(=O)NCC(O)CO)c(I)c(C(=O)NCC(O)CO)c1I)c1c(I)c(C(=O)NCC(O)CO)c(I)c(C(=O)NCC(O)CO)c1I` (stereo not given), 5.49% [at 30.7 µM].
With `CCCCOc1cc(C(=O)NCCN(CC)CC)c2ccccc2n1`, the Potency was 10.1 µM (active).
Consider `NNS(=O)(=O)c1ccc(Oc2ccc(S(=O)(=O)NN)cc2)cc1`, for which the “activity change, negative = cytotoxicity” value was -27.4%.
Turning to `C=Cc1ccccc1`, the Potency result is “inactive”.
For `O=C(O)C(=O)Cc1c[nH]c2ccccc12`, the “activity change, negative = cytotoxicity” value is -2.87%.
For `C=O`, the Potency entry was “inactive”.
For the molecule `CCC(=O)Nc1ccc(O)cc1`, the “activity change, negative = cytotoxicity” value was 10.2%.
As for `CCCCNC(=S)NCCCC`, the Potency was 24.3 µM (active).
As for `CC1=CC(=O)CC(C)(C)C1=O`, the “activity change, negative = cytotoxicity” value was 3.77% [at 95.1 µM].
The same measure, in the same setting: for `OCCN1CCN(CCO)CC1` the value was -1.98% [at 95.1 µM]; for `O=C1N(c2ccccc2)c2ccccc2C1(Cc1ccncc1)Cc1ccncc1`, 2.43%.
Still for that read-out and setting: the result for `CCN(CC)CC1CCCCN1CC(=O)N1c2ccccc2C(=O)Nc2cccnc21` (stereo not given) reads 5.24%; that for `CCOc1ccc(NC(N)=O)cc1`, 2.81%; that for `OC[C@H]1O[C@@H](O[C@H]2[C@H](O)[C@@H](O)[C@H](O)O[C@@H]2CO)[C@H](O)[C@@H](O)[C@H]1O`, -1.47%.
Turning to `CC1(C)C(=O)N(Cl)C(=O)N1Br`, the “activity change, negative = cytotoxicity” value was -29.9%.
The same measure, in the same setting: for `CCN(O)CC` the value was -3.49%; for `CCN(CC)CCNC(=O)COc1ccc(Cl)cc1`, -17.7%.
On the same count and under the same terms, the result for `CC1CN(c2ccccc2)NC1=O` (stereo not given) reads 0.91%.
The same measure, in the same setting: for `CCCCCCCCCCCCCCCCOP(=O)([O-])OCC[N+](C)(C)C` the value was 1.8%; for `C[C@@H]1CN(c2c(F)c(N)c3c(=O)c(C(=O)O)cn(C4CC4)c3c2F)C[C@H](C)N1`, -18.4%.
On to `Cc1nnc(SCC2=C(C(=O)O)N3C(=O)[C@@H](NC(=O)Cn4cnnn4)[C@H]3SC2)s1`, for which the “activity change, negative = cytotoxicity” value was -0.425%.
On the same count and under the same terms, for `OCc1ccccc1O` the value was -0.857%; for `CC(C)OC(C)C`, 5.73% [at 95.1 µM]; for `C=CCc1cc(OC)c(O)c(C(=O)NCCO)c1`, 4.1%.
The same measure, in the same setting: the result for `Cc1ccc(C(C)C)cc1O` reads -11.8%; that for `Cc1ccc([N+](=O)[O-])c(N)c1`, -2.1%.
Still for that read-out and setting: the result for `CN1C(=O)CC(c2ccccc2)C1=O` (stereo not given) reads 2.29%.
As to `CCOC(=O)COc1ccc2c(c1)CC(NCC(O)c1cccc(Cl)c1)CC2` (stereo not given), the Potency is 54.9 µM (active).
On to `NS(=O)(=O)c1cc(-c2nn[nH]n2)c(NCc2cccs2)cc1Cl`, for which the “activity change, negative = cytotoxicity” value was 3.88%.
Take `Oc1ccccc1F`: the “activity change, negative = cytotoxicity” value was 9.71%.
On the same count and under the same terms, for `Cc1ccsc1C(=CCCN1CCC[C@@H](C(=O)O)C1)c1sccc1C` the value was -0.516%.
Same read-out and setting: for `FC(F)(F)C(Cl)(Cl)Cl` the value was 10.9%; for `C=CCCC=C`, 0.956% [at 95.1 µM].
